The full ranking holds about 1,500 compounds; the median of “Inhibition index” is about 0.17, and the highest 2% start at about 1.3. The entries come from a sample that favours the highest values as a whole.
These compounds were tested on SARS-CoV-2 (assay: Inhibition of cell viability relative to arbidol control (inhibition index > 1 indicates higher activity) measured by fluorescence (OD590nm) in Vero E6 cells infected with SARS-CoV-2 (strain BavPat1) at MOI 0.002 after 72hrs).
Format: functional, Chlorocebus sabaeus, Vero C1008

Compound	Inhibition index
CN1CCC(=C2c3ccccc3CC(=O)c3sccc32)CC1.O=C(O)/C=C/C(=O)O [KETOTIFEN FUMARATE]	0.837
C[C@]12CC[C@H](O)CC1=CC[C@@H]1[C@@H]2CC[C@]2(C)C(=O)CC[C@@H]12 [PRASTERONE]	0.9295
COc1cc2nc(N3CCN(C(=O)C4CCCO4)CC3)nc(N)c2cc1OC.Cl (stereo not given)	-0.01131
C[C@]12CC[C@@H]3c4ccc(O)cc4C[C@@H](CCCCCCCCC[S+]([O-])CCCC(F)(F)C(F)(F)F)[C@H]3[C@@H]1CC[C@@H]2O (stereo partly drawn) [FULVESTRANT]	0.187
CNCC(O)c1ccc(O)c(O)c1.Cl (stereo not given) [RACEPINEPHRINE HYDROCHLORIDE]	0.3358
CCN(CC)Cc1cc(Nc2ccnc3cc(Cl)ccc23)ccc1O.Cl.Cl.O.O [AMODIAQUINE HYDROCHLORIDE]	0.1282
CCOC(=O)C1=C[C@@H](OC(CC)CC)[C@H](NC(C)=O)[C@@H](N)C1.O=P(O)(O)O [OSELTAMIVIR PHOSPHATE]	-0.01747
CCN(CC)CC(=O)Nc1c(C)cccc1C.Cl	-0.01364
CCOC(=O)O[C@]1(C(=O)OCCl)CC[C@H]2[C@@H]3CCC4=CC(=O)C=C[C@]4(C)[C@H]3[C@@H](O)C[C@@]21C [LOTEPREDNOL ETABONATE]	0.5857
CC1(C)S[C@@H]2[C@H](NC(=O)[C@H](N)c3ccccc3)C(=O)N2[C@H]1C(=O)OC1OC(=O)c2ccccc21.Cl (stereo not given in full) [TALAMPICILLIN HYDROCHLORIDE]	0.5053
COCCCOc1ccnc(C[S+]([O-])c2nc3ccccc3[nH]2)c1C.[Na+] (stereo not given)	0.5892
C[C@]12CCC(=O)C=C1CC[C@@H]1[C@@H]2C(=O)C[C@]2(C)C(=O)CC[C@@H]12 [ADRENOTERONE]	0.3653
CC(=O)OCC(=O)[C@@]12OC3(CCCC3)O[C@@H]1C[C@H]1[C@@H]3CCC4=CC(=O)C=C[C@]4(C)[C@@]3(F)[C@@H](O)C[C@@]12C [AMCINONIDE]	0.9715
C[C@]12C=CC(=O)C=C1CC[C@@H]1[C@@H]2[C@@H](O)C[C@@]2(C)[C@H]1CC[C@]2(O)C(=O)CO [PREDNISOLONE]	0.3132
CN1CCN(C(c2ccccc2)c2ccccc2)CC1.Cl [CYCLIZINE HYDROCHLORIDE]	0.3956
O.O=P(O)(O)C(O)(Cc1cccnc1)P(=O)(O)O	0.3004
CN[C@H](CC(C)C)C(=O)N[C@H]1C(=O)N[C@@H](CC(N)=O)C(=O)N[C@H]2C(=O)N[C@H]3C(=O)N[C@H](C(=O)N[C@H](C(=O)O)c4cc(O)cc(O)c4-c4cc3ccc4O)[C@H](O)c3ccc(c(Cl)c3)Oc3cc2cc(c3O[C@@H]2O[C@H](CO)[C@@H](O)[C@H](O)[C@H]2O[C@H]2C[C@](C)(N)[C@H](O)[C@H](C)O2)Oc2ccc(cc2Cl)[C@H]1O.Cl	0.05858
CCOC(=O)O[C@]1(C(=O)COC(=O)CC)CC[C@H]2[C@@H]3CCC4=CC(=O)C=C[C@]4(C)[C@H]3[C@@H](O)C[C@@]21C [PREDNICARBATE]	1.368
NC12CC3CC(CC(C3)C1)C2.NC12CC3CC(CC(C3)C1)C2.O=C(O)/C=C\C(=O)O	0.02174
O=C1O[C@H]([C@@H](O)CO)C(O)=C1O [ASCORBIC ACID]	0.2513

Compound	Inhibition index
CCN1CCN(C(=O)N[C@@H](C(=O)N[C@@H]2C(=O)N3C(C(=O)O)=C(CSc4nnnn4C)CS[C@H]23)c2ccc(O)cc2)C(=O)C1=O.O.O [CEFOPERAZONE DIHYDRATE]	0.2339
N[C@H]1CONC1=O [LEVCYCLOSERINE]	1.42
CC1(C)S[C@@H]2[C@H](NC(=O)[C@@H](c3ccccc3)S(=O)(=O)O)C(=O)N2[C@H]1C(=O)O.[Na+].[Na+]	0.4594
COc1c(-c2ccc3cc(NS(C)(=O)=O)ccc3c2)cc(-n2ccc(=O)[nH]c2=O)cc1C(C)(C)C [DASABUVIR]	0.184
CCOC(=O)c1c(N)sc2c1CCN(Cc1ccccc1)C2.Cl	0.8505
CCCCc1cc2ccccc2c(OCCN(C)C)n1.Cl [DIMETHISOQUIN HYDROCHLORIDE]	-0.1351
CCN(CC)CCCC(C)Nc1ccnc2cc(Cl)ccc12.O=P(O)(O)O.O=P(O)(O)O (stereo not given) [CHLOROQUINE PHOSPHATE]	1.351
CS(=O)(=O)O.Cc1ccc2c(c1)c1c3n2CCNC3CCC1 (stereo not given)	0.5995
O=C(O)Cc1ccccc1Oc1ccc(Cl)cc1Cl [FENCLOFENAC]	0.3257
Cl.Nc1nc2ccc(OC(F)(F)F)cc2s1	0.04491
Cl.N=C(N)NC(=N)NCCc1ccccc1 [PHENFORMIN HYDROCHLORIDE]	-0.07157
CO/N=C(\C(=O)N[C@@H]1C(=O)N2C(C(=O)OC(C)OC(C)=O)=C(COC(N)=O)CS[C@H]12)c1ccco1 (stereo not given in full) [CEFUROXIME AXETIL]	0.1456
Cl.N/C(=N\C(=O)c1nc(Cl)c(N)nc1N)NCc1ccccc1 [BENZAMIL HYDROCHLORIDE]	-0.07365
CC(=O)O[C@]1(C(C)=O)CC[C@H]2[C@@H]3C=C(Cl)C4=CC(=O)C5CC5[C@]4(C)[C@H]3CC[C@@]21C (stereo not given in full)	0.4824
CC(C(=O)O)c1ccc(N2CC=CC2)c(Cl)c1 (stereo not drawn) [PIRPROFEN]	0.2333
CNC(=C[N+](=O)[O-])NCCSCc1ccc(CN(C)C)o1.Cl [RANITIDINE HYDROCHLORIDE]	0.09309
CCOC(=O)[C@H](CCc1ccccc1)N[C@@H](C)C(=O)N1[C@H](C(=O)O)C[C@H]2CCCC[C@@H]21 [TRANDOLAPRIL]	0.1383
CCN(CC)CCCC(C)Nc1c2ccc(Cl)cc2nc2ccc(OC)cc12.Cl.Cl.O.O (stereo not given) [QUINACRINE HYDROCHLORIDE]	-0.1724
CN(C)CCC(c1ccccc1)c1ccccn1.O=C(O)/C=C\C(=O)O (stereo not given) [PHENIRAMINE MALEATE]	0.01395
CN(C)[C@@H]1C(O)=C(C(N)=O)C(=O)[C@@]2(O)C(O)=C3C(=O)c4c(O)ccc(Cl)c4[C@@](C)(O)[C@H]3C[C@@H]12.Cl [CHLORTETRACYCLINE HYDROCHLORIDE]	0.03495

Reference: ChEMBL document CHEMBL4303097 (2020)
